Measurements taken from PubChem BioAssay (EPA / NIEHS).
The source holds several records for some structures; these can differ, active in one and inactive in another. Activity calls are given as the source filed them. How the source made its calls: active means hit-call score of the fitted dose curve at least 0.9, where 1 is the maximum; inactive means score below 0.9.

What was measured:
[1] = APR_HepG2_P-H2AX_72hr: Apredica 72-hour HepG2 Assay for H2AX Phosphorylation (AID 2282916); conditions: imaging, actives raise or lower the signal;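 further: phospho-histone H2A.x immunostain intensity per cell marking DNA damage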
In short: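 Phospho-H2A.x imaging endpoint in HepG2 after 72 hr compound exposure (0.39–200 uM, duplicate wells). Activity derived by bidirectional curve fitting with DMSO as baseline.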

[2] = APR_HepG2_MitoticArrest_72hr: Apredica 72-hour HepG2 Assay for Mitotic Arrest (AID 2282918); conditions: high-content imaging, actives raise or lower the signal
In short: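 HepG2 cells were exposed for 72 hr to compound at 0.39–200 uM (10 concentrations, duplicate) in 0.5% v/v DMSO, fixed in 3.7% formaldehyde, immunostained for phospho-histone H3 with Hoechst 33342 and imaged by high-content fluorescence; bidirectional fits versus DMSO.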

[3] = APR_HepG2_MicrotubuleCSK_72hr: Apredica 72-hour HepG2 Assay for Microtubule CSK Stabilty (AID 2282919); conditions: HepG2 microtubule cytoskeleton, high-content imaging, actives raise or lower the signal
In short: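 HepG2, 72 hr cmpd exposure, 0.39–200 uM (10 pts, duplicate), 0.5% DMSO. 3.7% formaldehyde fix, 0.5% Triton perm, anti-alpha-tubulin/Cy5 plus Hoechst. HCS fluorescence intensity; bidirectional fit vs DMSO baseline; taxol as positive control.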

[4] = APR_HepG2_P-H2AX_24hr: Apredica 24-hour HepG2 Assay for H2AX Phosphorylation (AID 2282920); conditions: high-content imaging, actives raise or lower the signal
In short: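 HepG2 human liver cells were exposed for 24 hr to compounds at 0.39–200 uM in duplicate, with 0.5% v/v DMSO final. Fixed cells were immunostained for phospho-histone H2A.x plus Hoechst 33342, imaged by HCS fluorescence, and fitted bidirectionally against DMSO.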

[5] = APR_HepG2_StressKinase_72hr: Apredica 72-hour HepG2 Assay for Stress Kinase (AID 2282921); conditions: HepG2 stress kinase (phospho-c-Jun) imaging, actives raise or lower the signal
In short: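 Stress kinase signal reflects nuclear phospho-c-Jun staining in fixed, permeabilized cells exposed 72 h to compound at 0.39–200 uM; DMSO-normalized, fitted for increases or decreases.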

[6] = APR_HepG2_StressKinase_24hr: Apredica 24-hour HepG2 Assay for Stress Kinase (AID 2282922); conditions: HepG2 stress kinase (phospho-c-Jun) imaging, actives raise or lower the signal
In short: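 Read-out: phospho-c-Jun immunofluorescence (Cy3 secondary) quantified by high-content imaging at 20x, nuclei defined by Hoechst 33342. Human HepG2 liver cells dosed 24 hr, 0.39–200 uM, DMSO 0.5% v/v; gain or loss of signal fitted relative to DMSO.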

[7] = APR_HepG2_MitoMass_72hr: Apredica 72-hour HepG2 Assay for Mitochondrial Mass (AID 2282924); conditions: high-content imaging, actives raise or lower the signal;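 further: MitoTracker Red CMXRos stain intensity per cell imaged as mitochondrial mass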
In short: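 Read-out: MitoTracker Red fluorescence intensity from automated imaging (20x, six fields per well) in human HepG2 liver cells. Dosing ran 72 hr, 0.39–200 uM, 0.5% DMSO; bidirectional curve fitting versus DMSO baseline.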

[8] = APR_HepG2_NuclearSize_72hr: Apredica 72-hour HepG2 Assay for Nuclear Size (AID 2282925); conditions: high-content imaging, actives raise or lower the signal
In short: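 Read-out: nuclear diameter from Hoechst 33342 images (ArrayScan, 20x, six fields/well), via cell-cycle image analysis. HepG2 were dosed 0.39–200 uM for 72 hr in 0.5% DMSO. Bidirectional fit relative to DMSO.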

[9] = ATG_CRE_CIS: Attagene CIS-FACTORIAL HepG2 Assay for human cAMP Responsive Element (CRE) binding protein 3 (AID 2282926); conditions: HepG2 CRE cis-reporter, Attagene multiplexed mRNA; actives raise or lower the signal
In short: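 Capillary electrophoresis of 6-FAM-labelled, HpaI-digested PCR products quantified reporter transcripts. These came from HepG2 transiently transfected with cis-element reporters and exposed to test chemicals for 24 hours, with DMSO defining baseline activity.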

[10] = target: CCAAT/enhancer-binding protein beta (Homo sapiens) (UniProt P17676); test: ATG_C_EBP_CIS: Attagene CIS-FACTORIAL HepG2 Assay for human CCAAT/Enhancer Binding Protein (C/EBP) beta (AID 2282927); conditions: HepG2 Attagene cis-factorial transcription factor reporter; actives raise or lower the signal
In short: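 HepG2 transiently transfected with multiplexed reporter units under cis-regulatory promoters reporting endogenous C/EBPb activity. After 24 h exposure, reporter mRNA assayed by RT-PCR, fluorescent labelling, HpaI digestion and capillary electrophoresis; bidirectional fitting versus DMSO.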

[11] = ATG_CMV_CIS: Attagene CIS-FACTORIAL HepG2 Assay for human CMV (Internal Marker) (AID 2282928); conditions: HepG2 CMV promoter reporter, transcription factor profiling; actives raise or lower the signal;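 further: endpoint acts as a background internal control marker rather than a target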
In short: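 Fluorescence intensity of RT-PCR-derived reporter fragments, resolved by capillary electrophoresis, gives the signal. HepG2 liver cells bearing transfected cis-element reporters were treated 24 h; activity in either direction was fit relative to DMSO-treated controls.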

[12] = ATG_DR4_LXR_CIS: Attagene CIS-FACTORIAL HepG2 Assay for human Liver X Receptor (LXR), DR4 submotif (AID 2282929); conditions: HepG2 Attagene DR4 cis-reporter, mRNA transcription; actives raise or lower the signal
In short: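 HepG2 cells transiently transfected with cis-promoter-driven multiplexed reporter units (DR4 element) were dosed for 24 h. Reporter mRNA was quantified by RT-PCR, fluorescent primer extension, HpaI digestion and capillary electrophoresis; bidirectional fitting versus DMSO baseline.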

[13] = target: Aryl hydrocarbon receptor (Homo sapiens) (UniProt P35869); test: ATG_Ahr_CIS: Attagene CIS-FACTORIAL HepG2 Assay for human Aryl Hydrocarbon Receptor (Ahr) (AID 2282930); conditions: HepG2 AhR cis-factorial reporter transcription; actives raise or lower the signal
In short: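 HepG2 cells transiently transfected with cis-element-driven multiplexed reporter units; endogenous AhR activity read as reporter mRNA 24 h after dosing, via RT-PCR, 6-FAM labelling, HpaI digestion and capillary electrophoresis. Bidirectional fit relative to DMSO.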

[14] = ATG_AP_1_CIS: Attagene CIS-FACTORIAL HepG2 Assay for human Activator Protein 1 (AP-1) (AID 2282931); conditions: HepG2 Attagene cis-factorial AP-1 reporter mRNA; actives raise or lower the signal
In short: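 HepG2 cells transiently transfected with cis-element-driven multiplex reporter units; 24 h compound exposure. Reporter mRNA quantified by RT-PCR, FAM-labelled fragments resolved by capillary electrophoresis; bidirectional fit versus DMSO baseline.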

[15] = ATG_AP_2_CIS: Attagene CIS-FACTORIAL HepG2 Assay for human Activator Protein 2 (AP-2) (AID 2282932); conditions: HepG2 AP-2 cis-reporter, Attagene transcription factor profiling; actives raise or lower the signal
In short: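 Read-out: fluorescent reporter mRNA via RT-PCR and capillary electrophoresis, 24 h post-dose in transiently transfected HepG2. Endogenous factors drive cis-promoter reporters; gain or loss of signal fitted bidirectionally against DMSO.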

[16] = ATG_BRE_CIS: Attagene CIS-FACTORIAL HepG2 Assay for human Bone Morphogenetic Protein (BMP) Response Element (BRE) (AID 2282933); conditions: HepG2 BMP response element reporter, Attagene transcription factor profiling; actives raise or lower the signal
In short: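 Multiplexed cis-reporter assay, HepG2, 24 h exposure. mRNA from reporter units quantified via RT-PCR/CE; DMSO baseline; bidirectional curve fit.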

[17] = target: Transcription factor E2F1 (Homo sapiens) (UniProt Q01094); test: ATG_E2F_CIS: Attagene CIS-FACTORIAL HepG2 Assay for human E2F Transcription Factor 1 (AID 2282935); conditions: HepG2 Attagene cis-reporter, E2F reporter RNA transcripts; actives raise or lower the signal
In short: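 Transient MRTU transfection of HepG2; 24 h compound exposure; RNA → oligo(dT) RT → PCR → FAM label → HpaI cut → CE fluorescence. Gain/loss of signal fit against DMSO.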

[18] = target: Retinoic acid receptor alpha (Homo sapiens) (UniProt P10276); test: ATG_DR5_RAR_CIS: Attagene CIS-FACTORIAL HepG2 Assay for human Retinoic Acid Receptor Alpha (RARE), DR5 submotif (AID 2282934); conditions: HepG2 Attagene cis-factorial RARE DR5 reporter, mRNA; actives raise or lower the signal
In short: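 HepG2 cells transiently transfected with multiplexed reporter units; DR5 cis-element drives reporter through endogenous transcription factors. After 24 h dosing, reporter mRNA quantified by RT-PCR, fluorescent labeling, HpaI digestion and capillary electrophoresis; bidirectional fitting versus DMSO.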

[19] = APR_HepG2_MitoMembPot_72hr: Apredica 72-hour HepG2 Assay for Mitochondrial Membrane Potential (AID 2282917); conditions: imaging, actives raise or lower the signal
In short: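 HepG2 cells dosed 72 hr with compound at 0.39–200 uM in duplicate, 0.5% v/v DMSO final. Mitochondria stained with 250 nM MitoTracker Red CMXRos for 30 min before formaldehyde fixation, imaged by high-content fluorescence; bidirectional fit versus DMSO.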

[20] = APR_HepG2_p53Act_72hr: Apredica 72-hour HepG2 Assay for p53 Activation (AID 2282923); conditions: high-content imaging, actives raise or lower the signal;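 further: average cellular p53 protein immunofluorescence intensity in HepG2 cells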
In short: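 Fixed-cell p53 staining (sheep primary, Cy5 secondary) measured by fluorescence imaging following 72 hr treatment at 0.39–200 uM in 0.5% DMSO; DMSO served as negative control and baseline.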

Measured: AC50

Sequence of Aryl hydrocarbon receptor (Homo sapiens) (P35869 whole entry, looked up): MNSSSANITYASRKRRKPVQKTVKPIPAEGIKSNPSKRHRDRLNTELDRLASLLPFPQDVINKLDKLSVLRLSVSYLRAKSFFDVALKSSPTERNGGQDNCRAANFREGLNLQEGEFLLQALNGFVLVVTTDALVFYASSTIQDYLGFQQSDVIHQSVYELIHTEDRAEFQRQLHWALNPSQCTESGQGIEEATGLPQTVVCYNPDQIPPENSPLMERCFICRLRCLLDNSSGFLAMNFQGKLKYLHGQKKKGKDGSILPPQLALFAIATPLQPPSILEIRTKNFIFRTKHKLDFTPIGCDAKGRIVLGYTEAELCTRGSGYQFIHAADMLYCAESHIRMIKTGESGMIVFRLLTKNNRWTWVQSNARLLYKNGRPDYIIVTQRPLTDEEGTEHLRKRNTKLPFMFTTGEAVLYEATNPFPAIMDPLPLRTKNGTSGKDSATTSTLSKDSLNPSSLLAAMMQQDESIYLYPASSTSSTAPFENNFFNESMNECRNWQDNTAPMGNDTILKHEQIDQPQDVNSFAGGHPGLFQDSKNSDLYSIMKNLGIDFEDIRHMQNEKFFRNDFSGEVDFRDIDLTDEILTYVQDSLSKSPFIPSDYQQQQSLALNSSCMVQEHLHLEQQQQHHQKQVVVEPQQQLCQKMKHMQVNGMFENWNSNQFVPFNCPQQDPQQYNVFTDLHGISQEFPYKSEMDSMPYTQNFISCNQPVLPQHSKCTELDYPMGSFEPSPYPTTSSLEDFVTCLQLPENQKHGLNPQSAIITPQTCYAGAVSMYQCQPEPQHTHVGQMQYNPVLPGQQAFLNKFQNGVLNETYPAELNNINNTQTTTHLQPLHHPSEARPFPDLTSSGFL
Sequence of Transcription factor E2F1 (Homo sapiens) (Q01094 whole entry, looked up): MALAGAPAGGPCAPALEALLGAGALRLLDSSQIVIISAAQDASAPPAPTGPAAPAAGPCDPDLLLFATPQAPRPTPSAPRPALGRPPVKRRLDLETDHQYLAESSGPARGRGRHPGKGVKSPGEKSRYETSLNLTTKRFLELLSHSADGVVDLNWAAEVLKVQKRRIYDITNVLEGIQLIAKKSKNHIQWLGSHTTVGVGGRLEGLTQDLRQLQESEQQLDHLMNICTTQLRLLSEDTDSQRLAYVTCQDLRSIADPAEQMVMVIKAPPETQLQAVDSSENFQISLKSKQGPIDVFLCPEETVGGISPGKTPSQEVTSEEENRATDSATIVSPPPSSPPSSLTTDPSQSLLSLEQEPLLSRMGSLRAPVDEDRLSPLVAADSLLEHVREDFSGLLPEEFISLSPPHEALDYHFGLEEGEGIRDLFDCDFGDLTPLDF
Sequence of CCAAT/enhancer-binding protein beta (Homo sapiens) (P17676 whole entry, looked up): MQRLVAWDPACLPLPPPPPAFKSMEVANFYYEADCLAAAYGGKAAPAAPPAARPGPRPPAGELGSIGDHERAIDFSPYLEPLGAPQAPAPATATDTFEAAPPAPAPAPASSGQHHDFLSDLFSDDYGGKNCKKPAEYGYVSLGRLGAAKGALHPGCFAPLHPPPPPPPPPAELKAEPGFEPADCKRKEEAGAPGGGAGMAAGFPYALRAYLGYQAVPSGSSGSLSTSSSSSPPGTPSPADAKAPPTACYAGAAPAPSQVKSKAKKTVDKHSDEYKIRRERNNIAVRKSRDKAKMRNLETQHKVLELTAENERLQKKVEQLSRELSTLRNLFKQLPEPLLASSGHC
Sequence of Retinoic acid receptor alpha (Homo sapiens) (P10276 whole entry, looked up): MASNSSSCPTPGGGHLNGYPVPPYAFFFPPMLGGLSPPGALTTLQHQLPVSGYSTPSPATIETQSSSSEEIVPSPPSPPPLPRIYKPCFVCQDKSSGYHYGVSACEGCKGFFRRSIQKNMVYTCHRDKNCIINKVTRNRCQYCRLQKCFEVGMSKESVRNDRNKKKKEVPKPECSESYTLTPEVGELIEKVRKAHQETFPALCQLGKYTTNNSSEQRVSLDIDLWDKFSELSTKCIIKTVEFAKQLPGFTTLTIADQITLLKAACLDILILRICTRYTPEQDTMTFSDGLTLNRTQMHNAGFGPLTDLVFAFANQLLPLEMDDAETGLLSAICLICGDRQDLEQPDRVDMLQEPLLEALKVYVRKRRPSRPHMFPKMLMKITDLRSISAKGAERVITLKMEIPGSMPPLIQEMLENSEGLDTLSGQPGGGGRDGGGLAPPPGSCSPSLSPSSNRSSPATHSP

CCCCOC(=O)CC(CC(=O)OCCCC)(OC(C)=O)C(=O)OCCCC
active: [1] 56.2 µM | [2] 42 µM | [3] 43.6 µM | [5] 56.4 µM | [12] 23.4 µM | [16] 42.6 µM
inactive: [4] | [6] | [7] | [8] | [9] | [10] | [11] | [12] | [13] | [14] | [15] | [16] | [17]

Cc1ccc2oc(CN(Cc3ccccc3)C(=O)Nc3c(F)cc(F)cc3F)c(-c3ccc(Cl)cc3)c2c1
inactive: [1] | [2] | [3] | [4] | [5] | [6] | [7] | [8] | [9] | [10] | [11] | [12] | [13] | [14] | [15] | [16] | [18] | [17]

Cc1ncc(CO)c(CO)c1O
inactive: [1] | [19] | [2] | [3] | [4] | [5] | [6] | [20] | [7] | [8] | [9] | [10] | [11] | [12] | [13] | [14] | [15] | [16] | [17]
